Results: PubChem BioAssay (NCATS)
Where “and” joins values, the source holds several entries; their conditions need not be identical. Equal values may be shown once. Inconclusive results are not listed. Calls of active or inactive are those of the source. The call rests on the fitted dose curve; in most records, active means well fitted inhibition curve with a large enough effect; inconclusive means small, poorly fitted or top-dose-only effect; inactive means flat fitted curve, though single readings scatter.

Assays:
GB4 = assay: qHTS profiling for inhibitors of Plasmodium falciparum proliferation (AID 504749);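 further: 0% = DMSO vehicle and full inhibition = artemisinin control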; conditions: P. falciparum in erythrocytes, SYBR Green DNA, 72 h; series mostly up to 28.7 µM
How it was run: (§1)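 P. falciparum-infected erythrocytes (0.3% parasitemia, 2.5% hematocrit) incubated with compound 72 h at 37 C, 5% CO2. Parasite DNA detected by SYBR Green after lysis, overnight at room temperature; normalised to 0.29 uM artemisinin and DMSO.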

HB3 = assay: as above; conditions: P. falciparum in erythrocytes, SYBR Green DNA, 72 h; series mostly up to 28.7 µM
How it was run: as §1

ICS = assay: as above; conditions: P. falciparum in erythrocytes, SYBR Green DNA, 72 h; series mostly up to 28.7 µM
How it was run: as §1

JCK = assay: as above; conditions: P. falciparum in erythrocytes, SYBR Green DNA, 72 h; series mostly up to 28.7 µM
How it was run: as §1

N140 = assay: as above; conditions: P. falciparum in erythrocytes, SYBR Green DNA, 72 h; series mostly up to 28.7 µM
How it was run: as §1

P93_24 = assay: as above; conditions: P. falciparum in erythrocytes, SYBR Green DNA, 72 h; series mostly up to 28.7 µM
How it was run: as §1

P94_40 = assay: as above; conditions: P. falciparum in erythrocytes, SYBR Green DNA, 72 h; series mostly up to 28.7 µM
How it was run: as §1

PAD = assay: as above; conditions: P. falciparum in erythrocytes, SYBR Green DNA, 72 h; series mostly up to 28.7 µM
How it was run: as §1

PC15 = assay: as above; conditions: P. falciparum in erythrocytes, SYBR Green DNA, 72 h; series mostly up to 28.7 µM
How it was run: as §1

PC26 = assay: as above; conditions: P. falciparum in erythrocytes, SYBR Green DNA, 72 h; series mostly up to 28.7 µM
How it was run: as §1

PC49 = assay: as above; conditions: P. falciparum in erythrocytes, SYBR Green DNA, 72 h; series mostly up to 28.7 µM
How it was run: as §1

SC27B = assay: as above; conditions: P. falciparum in erythrocytes, SYBR Green DNA, 72 h; series mostly up to 28.7 µM
How it was run: as §1

TAB109 = assay: as above; conditions: P. falciparum in erythrocytes, SYBR Green DNA, 72 h; series mostly up to 28.7 µM
How it was run: as §1

TAB113 = assay: as above; conditions: P. falciparum in erythrocytes, SYBR Green DNA, 72 h; series mostly up to 28.7 µM
How it was run: as §1

TAB165 = assay: as above; conditions: P. falciparum in erythrocytes, SYBR Green DNA, 72 h; series mostly up to 28.7 µM
How it was run: as §1

W2 = assay: as above; conditions: P. falciparum in erythrocytes, SYBR Green DNA, 72 h; series mostly up to 28.7 µM
How it was run: as §1

CRL-7250 = normal cell line; assay: Cytotoxic Profiling of Annotated Libraries Using Quantitative High-Throughput Screening (AID 1296008); conditions: Five cell lines viability, CellTiter-Glo ATP luminescence, 48-72 h; max response: stronger effect = lower value; on max response: on the % scale 0 is the no-effect control and ±100 the full control effect
How it was run: (§2)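 Cells exposed to compounds for 48 or 72 hr at 37 degrees Celsius. Viability read as ATP-coupled luminescence with CellTiter-Glo after 10 min at room temperature.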

HEK293 = assay: as above; conditions: Five cell lines viability, CellTiter-Glo ATP luminescence, 48-72 h; max response: stronger effect = lower value
How it was run: as §2

HaCat = assay: as above; conditions: Five cell lines viability, CellTiter-Glo ATP luminescence, 48-72 h; max response: stronger effect = lower value
How it was run: as §2

KB-3-1 = assay: as above; conditions: Five cell lines viability, CellTiter-Glo ATP luminescence, 48-72 h; max response: stronger effect = lower value
How it was run: as §2
Further: nearly all actives have a fitted effect of over 60% in size.

CCOC(=O)c1ccc(O)cc1
inactive: Potency (GB4) | Potency (HB3) | Potency (ICS) | Potency (JCK) | Potency (N140) | Potency (P93_24) | Potency (P94_40) | Potency (PAD) | Potency (PC15) | Potency (PC26) | Potency (PC49) | Potency (SC27B) | Potency (TAB109) | Potency (TAB113) | Potency (TAB165) | Potency (W2) | max response (CRL-7250) -1.17% | outcome (HEK293) | max response (HaCat) -1.41% | max response (KB-3-1) -4.79%

O=c1cc[nH]c(=O)[nH]1
inactive: Potency (GB4) | Potency (HB3) | Potency (ICS) | Potency (JCK) | Potency (N140) | Potency (P93_24) | Potency (P94_40) | Potency (PAD) | Potency (PC15) | Potency (PC26) | Potency (PC49) | Potency (SC27B) | Potency (TAB109) | Potency (TAB113) | Potency (TAB165) | Potency (W2) | outcome (CRL-7250) | outcome (HEK293) | max response (HaCat) -1.66% | max response (KB-3-1) 20.9%

O=C(O)CC(O)C(=O)O (centres undefined)
inactive: Potency (GB4) | Potency (HB3) | Potency (ICS) | Potency (JCK) | Potency (N140) | Potency (P93_24) | Potency (P94_40) | Potency (PAD) | Potency (PC15) | Potency (PC26) | Potency (PC49) | Potency (SC27B) | Potency (TAB109) | Potency (TAB113) | Potency (TAB165) | Potency (W2) | max response (CRL-7250) -10.5% | outcome (HEK293) | outcome (HaCat) | max response (KB-3-1) 15.7%

CCCCCCCCCCCCCCCC(=O)NCCO
inactive: Potency (GB4) | Potency (HB3) | Potency (ICS) | Potency (JCK) | Potency (N140) | Potency (P93_24) | Potency (P94_40) | Potency (PAD) | Potency (PC15) | Potency (PC26) | Potency (PC49) | Potency (SC27B) | Potency (TAB109) | Potency (TAB113) | Potency (TAB165) | Potency (W2) | outcome (CRL-7250) | outcome (HEK293) | max response (HaCat) -5.78% | max response (KB-3-1) -1.52%

O=C1OC(OC(=O)c2cccnc2Nc2cccc(C(F)(F)F)c2)c2ccccc21 (centres undefined)
inactive: Potency (GB4) | Potency (HB3) | Potency (ICS) | Potency (JCK) | Potency (N140) | Potency (P93_24) | Potency (P94_40) | Potency (PAD) | Potency (PC15) | Potency (PC26) | Potency (PC49) | Potency (SC27B) | Potency (TAB109) | Potency (TAB113) | Potency (TAB165) | Potency (W2) | max response (CRL-7250) 1.85% | outcome (HEK293) | outcome (HaCat) | max response (KB-3-1) 7.28%

COc1ccc2c(c1)C(=O)N(CCc1ccc(S(=O)(=O)NC(=O)NC3CCCCC3)cc1)C(=O)C2(C)C
inactive: Potency (GB4) | Potency (HB3) | Potency (ICS) | Potency (JCK) | Potency (N140) | Potency (P93_24) | Potency (P94_40) | Potency (PAD) | Potency (PC15) | Potency (PC26) | Potency (PC49) | Potency (SC27B) | Potency (TAB109) | Potency (TAB113) | Potency (TAB165) | Potency (W2) | max response (CRL-7250) 2.02% and -12.3% | max response (HEK293) -11% | max response (HaCat) 4.11% | max response (KB-3-1) 7.8% and -5.8%

O=C(O)c1ccccn1
inactive: Potency (GB4) | Potency (HB3) | Potency (ICS) | Potency (JCK) | Potency (N140) | Potency (P93_24) | Potency (P94_40) | Potency (PAD) | Potency (PC15) | Potency (PC26) | Potency (PC49) | Potency (SC27B) | Potency (TAB109) | Potency (TAB113) | Potency (TAB165) | Potency (W2) | max response (CRL-7250) -6.73% | outcome (HEK293) | outcome (HaCat) | max response (KB-3-1) -2.2%

O=c1cc[nH]c(=S)[nH]1
inactive: Potency (GB4) | Potency (HB3) | Potency (ICS) | Potency (JCK) | Potency (N140) | Potency (P93_24) | Potency (P94_40) | Potency (PAD) | Potency (PC15) | Potency (PC26) | Potency (PC49) | Potency (SC27B) | Potency (TAB109) | Potency (TAB113) | Potency (TAB165) | Potency (W2) | max response (CRL-7250) 1.22% | outcome (HEK293) | outcome (HaCat) | max response (KB-3-1) -6.83%

Cc1ccc(C(C)C)cc2c(C)ccc1-2
inactive: Potency (GB4) | Potency (HB3) | Potency (ICS) | Potency (JCK) | Potency (N140) | Potency (P93_24) | Potency (P94_40) | Potency (PAD) | Potency (PC15) | Potency (PC26) | Potency (PC49) | Potency (SC27B) | Potency (TAB109) | Potency (TAB113) | Potency (TAB165) | max response (CRL-7250) 3.16% | outcome (HEK293) | max response (HaCat) -2.06% | max response (KB-3-1) -19.4%

CC1(C)OC(=O)NC1=O
inactive: Potency (GB4) | Potency (HB3) | Potency (ICS) | Potency (JCK) | Potency (N140) | Potency (P93_24) | Potency (P94_40) | Potency (PAD) | Potency (PC15) | Potency (PC26) | Potency (PC49) | Potency (SC27B) | Potency (TAB109) | Potency (TAB113) | Potency (TAB165) | Potency (W2) | max response (CRL-7250) 4.73% | outcome (HEK293) | outcome (HaCat) | max response (KB-3-1) 1.34%
